An excerpt weighted towards active compounds, which were near 21% of everything screened.
HCMV antiviral: inhibitors of human cytomegalovirus. HFF cells, HCMV-luciferase reporter, 72 h; hits give low values. activity change, negative = inhibition, % at 57.5 µM. 410,000 compounds, 4.5% hits; in the data active means activity change below about -60%; inconclusive means no clear call, values can overlap the other calls; inactive means above about -39%; further: on the % scale 0 is the no-effect control and ±100 the full control effect
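Screen run at 2 compound doses on HFFs infected with reporter HCMV, MOI 1 PFU/cell. Luciferase activity from cell lysates at 72 h post infection gave inhibition relative to buffer-only and Salinomycin wells.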
Cycloheximide cs: counter-screen hit for Shiga toxin inhibitors, cycloheximide | 300,000 compounds, 12% hits | max response, % | AID 2314 | cell reporter, cycloheximide protein synthesis inhibition counterscreen; in the data active means max response mostly above about 13%, no sharp cut-off; inactive means mostly below about 14%; further: read at 38.3 µM for the half of the compounds with a filed dose; 0% is about no effect
Pf growth 48h: P. falciparum growth inhibition at 48 hours (one generation) | P. falciparum luciferase growth in erythrocytes, 48 h | 310,000 compounds, 5.9% hits | Potency, µM (doses to about 28.7 µM), without a hit: at the highest dose activity change, negative = inhibition, actives largely listed as inhibitors; further: potency means the concentration at half of the fitted maximal effect; on the % scale 0 is the no-effect control and ±100 the full control effect
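Firefly luciferase activity from engineered P. falciparum reports growth; inhibitors lower the luminescent signal. Cultures contained 2% hematocrit erythrocytes at 0.1% final parasitemia.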
Pf growth 96h: inhibits malaria parasite growth, 96 h; P. falciparum luciferase reporter growth, 96 h; Potency, µM (series often up to 28.7 µM), for inactives: top-dose activity change, negative = inhibition, actives largely listed as inhibitors; 320,000 compounds, 6.9% hits; further: potency means the concentration at half of the fitted maximal effect; on the % scale 0 is the no-effect control and ±100 the full control effect
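Erythrocytes infected with luciferase-expressing P. falciparum were dispensed at 2% hematocrit and 0.05% parasitemia (final), then incubated with compounds 96 hours at 37 C in 5% CO2. Luminescence after detection reagent addition reported growth.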
HCV inhibitor: inhibitors of hepatitis C virus infection. 340,000 compounds, 3.4% hits. Huh7.5.1 HCVcc-Cre infection, luciferase reporter, 44 h. Potency, µM (highest dose often 41.8 µM), inactives show top-dose activity change, negative = inhibition, actives largely listed as inhibitors; further: potency means the concentration at half of the fitted maximal effect; on the % scale 0 is the no-effect control and ±100 the full control effect
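Whole-lifecycle infectious HCVcc-Cre system; cells 1,000/well, compound then virus (~0.5 moi) added 4 h after plating, 44 h culture. Luciferase read 15 sec following 15 min substrate incubation, room temp.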
Shiga inhibitor: blocks Shiga toxin action in Vero cells. Vero cells, Shiga toxin protein synthesis inhibition reporter. inhibition, % at 38.7 µM. 290,000 compounds, 9.2% hits; in the data active means inhibition mostly above about 28%, no sharp cut-off; inactive means mostly below about 43%; further: 0% is about no effect
Starred values were filed as active, the others as inactive; ? = inconclusive; · = not tested or not shown; [ ] = dose if it differs, or a comment. Unless noted, the call rests on the fitted dose curve; in most records, active means well fitted inhibition curve with a large enough effect; inconclusive means small, poorly fitted or top-dose-only effect, or another doubt; inactive means no such curve, though single readings can be large or run the other way.

SMILES	HCMV antiviral	Cycloheximide cs	Pf growth 48h	Pf growth 96h	HCV inhibitor	Shiga inhibitor
O=C(NC(=S)Nc1ccccc1O)c1ccccc1Cl	86	44*	22%	-10%[1.15 µM]	-22%	77*
COCCn1c(-c2ccc(Br)cc2)csc1=Nc1cccnc1	-37	-1	?	?	?	2
CC(C)c1ccc(C2(C)NC(=O)N(CC(=O)NCC3COc4ccccc4O3)C2=O)cc1 (stereo not drawn)	18	·	?	?	?	·
Cc1ccccc1-c1nc(CN2CCC(C(=O)NC3CC3)CC2)c(C)o1	-29	0	?	18%	?	-8
COc1ccc(CNC(=O)c2nn(-c3ccccc3C)nc2CO)cc1	33	·	·	·	·	·
COC(=O)C1=C(C)N(Cc2ccc(C(F)(F)F)cc2)C(=NCc2ccc3c(c2)OCO3)NC1c1ccccc1 (stereo not drawn)	-100*	·	·	·	·	·
COC(=O)C1=C(C)N(Cc2ccccc2)C(=NCc2ccccc2)N[C@H]1c1ccccc1	-70*	-1	?	1.7µM*	?	-3
Clc1ccc(Cn2ncc3c(NCc4ccccc4)ncnc32)cc1	-30	8	?	·	?	-20
CCC(=O)c1ccc(N2CCN(C(=O)c3cccs3)CC2)c(F)c1	59	21*	-4%	?	-8%	22
O=C(Nc1ccccc1Cl)N1CCCN(c2nc(-c3ccccc3)ns2)CC1	?	17	?	?	?	2
Cc1nn(Cc2c(F)c(F)c(F)c(F)c2F)c(C)c1NC(=O)c1ccc(COc2cc(Cl)ccc2Cl)cc1	56	54*	72%	18%	?	109*
Cc1cc(C2=NNC(=NCc3ccccc3)SC2)c(C)n1-c1c(C)n(C)n(-c2ccccc2)c1=O	-10	-2	12µM*	?	-23%	-5
N#CCCN(C(=O)COC(=O)c1cc(S(=O)(=O)N2CCOCC2)ccc1Cl)c1ccc(F)cc1	-71*	·	-3%	2%	-7%[8.37 µM]	·
Cc1cccc(NC(=O)c2nc(S(C)(=O)=O)ncc2Cl)c1	-108*	·	·	·	·	·
COc1cc(-c2cc(C(=O)Nc3cc(S(=O)(=O)N4CCOCC4)ccc3C)c3ccccc3n2)cc(OC)c1OC	·	·	2.9µM*	1µM*	?	·
CCCCOc1ccc(C(C)NC(=O)CCS(=O)(=O)Cc2ccccc2F)cc1 (stereo not drawn)	-66*	-2	1%	7%	-2%	-8
CCn1cc(/C=N\NC(=O)c2ccc3c(c2)c(C)c(C)n3Cc2ccccc2)c(C)n1	?	2	·	10µM*	-45%	-7
Cc1cc(NC(=O)c2ccc(Br)c(S(=O)(=O)N3CCCC3)c2)no1	-69*	-1	10µM*	·	?	6
Cc1ccccc1-n1c(O)c(C=Nc2ccc3c(c2)OCO3)c(=O)[nH]c1=O	4	-2	·	40%	19%	-10
CC(C)=CCC/C(C)=C/CNC(=O)C[C@H]1C[C@H](C(=O)N2CCOCC2)[C@@]2(CCC3CCCC3)c3[nH]c4cc(CCC(=O)N(C)C)ccc4c3CCN2C1=O	-108*	·	·	·	11µM*	·
CCOC(=O)N1CCN(C(=O)c2ccc3c(Cl)c4c(nc3c2)CCCC4)CC1	?	-3	-10%	?	-5%	2
CC(C)C1CCC(C(=O)NC(Cc2ccccc2)C(=O)O)CC1 (stereo not drawn)	·	·	1%	21%	·	·
O=c1ccn(-c2cccc(C(F)(F)F)c2)nc1-c1ccn(-c2ccccc2F)n1	-39	-5	?	5.9µM*	-6%	-16
COc1ccc(C)cc1NC(=O)COC(=O)c1ccccc1SCC(=O)N1CCCC1	-32	·	?	?	-6%	·
CC1CCN(C(=O)COC(=O)c2ccc3c(c2)OCCO3)CC1	-17	·	·	·	4%	·
SMILES	HCMV antiviral	Cycloheximide cs	Pf growth 48h	Pf growth 96h	HCV inhibitor	Shiga inhibitor
CCOC(=O)c1ccc(Oc2nc(SC)nc(N(C)C)n2)cc1	-8	-1	?	95%	?	-2
Cc1ccc(OCCC(=O)Nc2ccc3c(c2)OCO3)cc1	-34	·	-23%	-16%	-11%	·
O=C(CCCN1CCC(O)(c2ccc(Cl)cc2)CC1)c1ccc(F)cc1	17	-2	7.4µM*	6.6µM*	?	7
CCOC(=O)c1cnc2c(ccc3ccccc32)c1Nc1ccccc1O	3	·	·	·	·	·
Cc1ccc(C(=O)NCC(=O)N2CCN(c3cccc(Cl)c3)CC2)s1	7	·	·	·	3%	·
CCCC(=O)Nc1ccc(-c2ccc(NC(=O)CCC)cc2)cc1	-16	3	15%	41%	5%	31
N#Cc1cc2c(nc1SCc1ccncc1)CCC2	-2	43*	-10%	27%	-25%	102*
N#Cc1ccccc1OCC(=O)N1CCc2ccccc2C1	-9	7	?	?	-26%	19
O=C(N/N=C/c1ccccc1)NC1CCCCC1	31	31*	59%	33%	1%	46
CCOC(=O)NC1CCc2cc(OC)c(OC)c(OC)c2-c2ccc(OC)c(=O)cc21 (stereo not drawn)	-79*	·	·	·	-36%	·
Cc1cc(Cl)cc(Cl)c1OCCN1CCCC1	9	-2	16%	7%	-6%	-11
CC(=O)c1cn(CC(=O)NCc2ccco2)c2ccccc12	-2	28	67%	?	-30%	130*
CC(C(=O)Nc1cccnc1)c1ccc([N+](=O)[O-])cc1 (stereo not drawn)	10	-5	?	-13%	14%	7
O=[N+]([O-])c1cc(-c2nc(-c3ccccc3)no2)ccc1N1CCCCC1	-88*	·	·	·	·	·
CCCS(=O)(=O)NC(=O)C1(C)CCCN(C(=O)c2ccccc2OC)C1 (stereo not drawn)	-10	·	·	·	·	·
Cc1nn(CCC(=O)N2CCN(c3ccccc3)CC2)c(C)c1S(=O)(=O)N1CCCC1	-10	·	·	·	·	·
CCOc1ccc(-c2cc(C(=O)N3CCCC3)c3ccccc3n2)cc1	·	17	30%	-3%	-20%	31
COc1ccc([C@@H]2[C@@H]3C(=O)N(C(C)(C)C)C(=O)[C@@H]3[C@]3(Cc4ccccc4)C(=O)N(c4ccc(C)cc4)C(=O)N23)cc1	-23	·	?	?	-10%	·
O=[N+]([O-])c1ccc(COc2cccc3cccnc23)cc1	4	68*	64%	7%	-17%	143*
Cc1nnc2sc(SCc3cccc(Cl)c3)nn2c1=O	25	9	5.9µM*	2.1µM*	6%	-12
CN(C)c1cccc2c(S(=O)(=O)N3CCCC3)cccc12	-6	34*	-2%	-3%	3%	27
COc1ccc(N(C(C)C(=O)NN=C2CCCC2)S(C)(=O)=O)cc1 (stereo not drawn)	-30	10	42%	1.9µM*	12%	-11

High-throughput results deposited in PubChem BioAssay by National Center for Advancing Translational Sciences (NCATS).
